“And” between values parts separate entries of the source, which are not always exact repeats. Equal values may be shown once. Read-outs that look alike come from different tables or passages of the source.
What was measured:
TIE1 = settings: concentration: 1 μM, replicates: in singlicate; n = 1
TIE2 = test system: T1, TIE2; settings: concentration: 1 μM, replicates: in singlicate, n = 1
T1 construct: gene TEK

TLK1 = settings: concentration: 1 μM, replicates: in singlicate, n = 1
TLK2 = settings: concentration: 1 μM, replicates: in singlicate, n = 1
TNIK = settings: concentration: 1 μM, replicates: in singlicate, n = 1
TNK1 = settings: concentration: 1 μM, replicates: in singlicate, n = 1
TNK2 = settings: concentration: 1 μM, replicates: in singlicate; n = 1
TNNI3K = settings: concentration: 1 μM, replicates: in singlicate, n = 1
TRKA = test system: T2, TRKA; settings: concentration: 1 μM, replicates: in singlicate, n = 1
T2 construct: gene NTRK1

TRKB = settings: concentration: 1 μM, replicates: in singlicate, n = 1
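Note: KINOMEscan kinase panel screen.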

| Structure (SMILES) | %Inh (TIE1) | %Inh (TIE2) | %Inh (TLK1) | %Inh (TLK2) | %Inh (TNIK) | %Inh (TNK1) | %Inh (TNK2) | %Inh (TNNI3K) | %Inh (TRKA) | %Inh (TRKB) | %Inh (TIE2; 1 µM) | %Inh (TLK1; 1 µM) | %Inh (TLK2; 1 µM) | %Inh (TNIK; 1 µM) | %Inh (TNK1; 1 µM) | %Inh (TNNI3K; 1 µM) | %Inh (TRKA; 1 µM) | %Inh (TRKB; 1 µM) |
| --- | --- | --- | --- | --- | --- | --- | --- | --- | --- | --- | --- | --- | --- | --- | --- | --- | --- | --- |
| O=C(c1ccc(-c2cc(-c3c[nH]nc3-c3ccccn3)ccn2)cc1)N1CCCC1 [GW792479] | 0% | 27% | 0% | 0% | 48% | 21% | 0% | 0% | 0% | 0% |  |  |  |  |  |  |  |  |
| CC(C)N1CCC(n2cnc(-c3ccc(F)cc3)c2-c2ccnc(N)n2)CC1 [SB-223132] | 0% | 96.9% | 5% | 0% | 11% | 3% | 0% | 4% | 0% | 0% |  |  |  |  |  |  |  |  |
| Cn1cc(-c2ccc3c(c2)CCN3C(=O)Cc2cccc(C(F)(F)F)c2)c2c(N)ncnc21 [GSK2606414] | 46% | 24% | 2% | 0% | 0% | 0% | 0% | 0% | 35% | 46% |  |  |  |  |  |  |  |  |
| C[C@@H]1CCN(C(=O)CO)C[C@@H]1N(C)c1ncnc2[nH]ccc12 | 3% | 2% | 0% | 0% | 6% | 62% | 0% | 0% | 15% | 10% |  |  |  |  |  |  |  |  |
| CCn1c(-c2ccncc2)nc2cnccc21 [SB-735216] | 0% | 12% | 0% | 0% | 0% | 1% | 13% | 0% | 27% | 41% |  |  |  |  |  |  |  |  |
| COc1ccc(NC(=O)c2ccc(-c3cc(-c4nnc(C)o4)ccc3C)cc2)cc1 [GW595885] | 14% | 0% | 0% | 0% | 0% | 0% | 21% | 0% | 0% | 17% |  |  |  |  |  |  |  |  |
| Cc1cccc(-c2nc(Nc3ccc4[nH]nnc4c3)c3ccccc3n2)n1 [GW867587] | 0% | 0% | 0% | 0% | 0% | 24% | 0% | 0% | 0% | 0% |  |  |  |  |  |  |  |  |
| O=c1cc(N2CCOCC2)nc2n(Cc3cccc(Cl)c3)ccn12 [GSK2296823] | 16% | 0% | 0% | 0% | 0% | 0% | 28% | 1% | 0% | 0% |  |  |  |  |  |  |  |  |
| CNc1nccc(-c2c(-c3ccc(F)cc3)ncn2CCCN2CCOCC2)n1 [SB-222516] | 0% | 0% | 0% | 0% | 0% | 4% | 0% | 0% | 0% | 19% |  |  |  |  |  |  |  |  |
| CC(C)(C)OC(=O)NC1CCCN(c2cc(-c3ccc4c(N)n[nH]c4c3)nc(N)n2)C1 (stereo not shown) [GSK2286096] | 0% | 0% | 0% | 0% | 0% | 10% | 13% | 6% | 0% | 0% |  |  |  |  |  |  |  |  |
| Clc1cccc(-c2nc(Nc3ccncc3)c3ccccc3n2)c1 [GW873004] | 0% | 48% | 0% | 0% | 0% | 59% | 40% | 0% | 0% | 0% |  |  |  |  |  |  |  |  |
| OCCOCCn1ccc2ncnc(Nc3ccc(Oc4cccc(Cl)c4)c(Cl)c3)c21 | 0% | 31% | 0% | 0% | 0% | 0% | 0% | 0% | 0% | 0% |  |  |  |  |  |  |  |  |
| COc1ccc(NC(=O)Nc2ccc(C)c(-c3ccc(C(=O)Nc4ccncc4)cc3)c2)cc1 [GSK1398475] | 0% | 0% | 19% | 0% | 0% | 0% | 17% | 17% | 0% | 0% |  |  |  |  |  |  |  |  |
| Fc1ccc(-c2ncn(CCCNCc3ccccc3)c2-c2ccncc2)cc1 | 23% | 0% | 26% | 0% | 12% | 0% | 13% | 0% | 38% | 3% |  |  |  |  |  |  |  |  |
| Fc1ccc(Nc2nccc(-c3c(-c4ccc(Cl)cc4)nn4ncccc34)n2)cc1F [GW829058] | 38% | 18% | 0% | 12% | 89% | 24% | 0% | 3% | 13% | 0% |  |  |  |  |  |  |  |  |
| CNc1nccc(-c2c(-c3ccc(F)cc3)ncn2C2CCN(C)CC2)n1 [SB-222903] | 0% | 0% | 0% | 0% | 21% | 25% | 0% | 0% | 20% | 0% |  |  |  |  |  |  |  |  |

| Structure (SMILES) | %Inh (TIE1) | %Inh (TIE2) | %Inh (TLK1) | %Inh (TLK2) | %Inh (TNIK) | %Inh (TNK1) | %Inh (TNK2) | %Inh (TNNI3K) | %Inh (TRKA) | %Inh (TRKB) | %Inh (TIE2; 1 µM) | %Inh (TLK1; 1 µM) | %Inh (TLK2; 1 µM) | %Inh (TNIK; 1 µM) | %Inh (TNK1; 1 µM) | %Inh (TNNI3K; 1 µM) | %Inh (TRKA; 1 µM) | %Inh (TRKB; 1 µM) |
| --- | --- | --- | --- | --- | --- | --- | --- | --- | --- | --- | --- | --- | --- | --- | --- | --- | --- | --- |
| COc1cc2c(Nc3cccc(NC(=O)c4ccccc4)c3)ncnc2cc1OCCCN1CCOCC1 [GSK223810] | 24% | 0% | 0% | 0% | 0% | 22% | 13% | 25% | 45% | 0% |  |  |  |  |  |  |  |  |
| CCc1nc(-c2cccc(N(C)S(=O)(=O)c3ccccc3)c2)c(-c2ccnc(Nc3ccc(N4CCN(C(C)=O)CC4)nc3)n2)s1 [GSK1645895] | 5% | 18% | 26% | 20% | 4% | 29% | 3% | 0% | 0% | 0% |  |  |  |  |  |  |  |  |
| Nc1nc(-c2ccc3c(N)n[nH]c3c2)cc(N2CCCCC2)n1 [GSK2228768] | 6% | 0% | 0% | 0% | 0% | 0% | 13% | 0% | 0% | 0% |  |  |  |  |  |  |  |  |
| Cc1ccc(O)cc1Nc1cc(C(F)(F)F)nc2ccc(-c3ccncc3)cc12 [GW630823] | 0% | 3% | 21% | 0% | 1% | 0% | 17% | 14% | 0% | 0% |  |  |  |  |  |  |  |  |
| COC(=O)c1c(-c2ccccc2)c2cc(Cl)ccc2c(=O)n1Cc1ccc(S(C)(=O)=O)cc1 | 4% | 0% | 19% | 0% | 4% | 0% | 0% | 19% | 0% | 0% |  |  |  |  |  |  |  |  |
| O=C(NCCCN1CCCC1=O)c1cnc(NCc2cc(Cl)ccc2Cl)nc1NC1CCNCC1 | 1% | 2% | 12% | 0% | 0% | 34% | 0% | 0% | 69% | 32% |  |  |  |  |  |  |  |  |
| Nc1nc(-c2ccccn2)c(-c2ccnc3ccccc23)s1 [GW548057] | 0% | 0% | 12% | 4% | 33% | 0% | 5% | 0% | 49% | 0% |  |  |  |  |  |  |  |  |
| c1ccc(-c2ccc3c(-c4ccnc(Nc5ccc6c(c5)OCCO6)n4)cnn3n2)cc1 [GW818941] | 22% | 8% | 0% | 0% | 1% | 0% | 12% | 17% | 34% | 0% |  |  |  |  |  |  |  |  |
| O=C(Nc1n[nH]c2nc(-c3ccco3)c(Br)cc12)c1ccc(CN2CCCC2)cc1.O=C(O)[C@H](O)[C@@H](O)C(=O)O [SB-742352] | 0% | 0% | 3% | 0% | 14% | 38% | 0% | 12% | 18% | 0% |  |  |  |  |  |  |  |  |
| Cn1ccc2ncnc(Oc3ccc(NC(=O)Nc4cccnc4)c(Cl)c3)c21 | 18% | 0% | 13% | 0% | 1% | 0% | 0% | 0% | 0% | 0% |  |  |  |  |  |  |  |  |
| Cl.Cl.c1ccc(-c2cc3ccncc3cc2OC2CCNCC2)cc1 [GSK1122999] | 1% | 0% | 0% | 7% | 0% | 6% | 27% | 26% | 0% | 0% |  |  |  |  |  |  |  |  |
| FC(F)(F)c1cc(Nc2nccc(-c3c(-c4ccc(Cl)cc4)nn4ncccc34)n2)ccc1Cl [GW829351] | 0% | 0% | 0% | 0% | 12% | 21% | 0% | 0% | 0% | 0% |  |  |  |  |  |  |  |  |
| CCC(CC)(CC)n1cnc2c(N)ncnc21 [SKF-97620] | 21% | 8% | 27% | 2% | 100% | 6% | 0% | 0% | 41% | 26% |  |  |  |  |  |  |  |  |
| COc1ccc(-c2nc3n(c2-c2ccncc2)CCC3)cc1 [SKF-104493] | 0% |  |  |  |  |  | 0% |  |  |  | 0% and 2% | 7% and 0% | 0% and 24% | 0% and 11% | 6% and 0% | 25% and 6% | 0% and 32% | 13% and 0% |
| Oc1ccc2ncnc(Nc3ccc(OCc4ccccc4)cc3)c2c1 [GI262866] | 19% | 0% | 0% | 0% | 0% | 0% | 4% | 77% | 0% | 0% |  |  |  |  |  |  |  |  |

From article PMC5540273 (PLoS ONE, 2017)
